Measurements as given in the supplement of paper PMC10681739.

target: T1, ETS1 (UniProt P14921); test: ETS1 binding intensity (PBM fluorescence), ETS1 alone (arbitrary fluorescence units); higher = stronger binding; details: ETS1 concentration 1 nM; RUNX1 concentration 0 nM
T1 sequence: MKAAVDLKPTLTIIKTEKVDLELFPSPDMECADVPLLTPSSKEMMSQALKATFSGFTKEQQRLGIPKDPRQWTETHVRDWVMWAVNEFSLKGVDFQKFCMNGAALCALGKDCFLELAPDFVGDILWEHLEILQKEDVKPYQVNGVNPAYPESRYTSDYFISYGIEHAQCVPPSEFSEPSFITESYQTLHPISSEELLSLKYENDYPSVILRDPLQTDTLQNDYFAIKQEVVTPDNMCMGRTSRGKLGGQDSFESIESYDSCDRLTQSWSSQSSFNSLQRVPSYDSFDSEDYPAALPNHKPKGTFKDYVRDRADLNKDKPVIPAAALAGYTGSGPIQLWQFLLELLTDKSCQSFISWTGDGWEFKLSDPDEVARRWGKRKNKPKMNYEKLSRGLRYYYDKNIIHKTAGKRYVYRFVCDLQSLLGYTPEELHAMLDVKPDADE

| Sequence | ETS1 binding intensity |
| --- | --- |
| CAGCCCTAGCGAGTTTCCTGCGGGGAAGGGCATTCC | 537 |
| CCGTGTCAGTGAGGATGTGGGCTGCCGGGCTGGGCG | 491 |
| CTTCGCCGCTTCCAGGAAGGGCCACAACGGCCGTCG | 563 |

target: T1, ETS1; test: TF binding intensity (PBM fluorescence), negative control probe (arbitrary fluorescence units); higher = stronger binding; details: not given
Description: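 gcPBM negative-control 36-bp genomic probes lacking TF binding sites. Each was incubated with recombinant human ETS1 or RUNX1 alone and detected by antibody fluorescence. Values are medians over replicate spots (4 spots for the ETS1-RUNX1 arrays, 3 for the ETS1-ETS1 array). The probes sit in constant array flanks that are not printed.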

| Sequence | TF binding intensity |
| --- | --- |
| AAAACTAAAAGTAGAACCACCATATGATCCAGTAAT (protein concentration 1 nM) | 504 |
| GTCTTGTTACTGGAGTGTGATAGCACCTAATAATAT (protein concentration 10 nM) | 150 |
| TTATGAACTGTATCATGTGGTTTGAGTTTAATTTGG (protein concentration 1 nM) | 487 |
| GCAAAGCGGGCGAGTGGCCTGGAGAGAGGGAGCAGC (protein concentration 10 nM) | 150 |
| CGTTCGTTCGACAGCTCTTGTGGTAAACAGCGTCAA (protein concentration 10 nM) | 132 |
| CTTATTATTAATGGTCATTAGCCACAGTCACCACCA (protein concentration 10 nM) | 137 |
| ATGGCTGGGTCAGAGCGGCCTGTCAGCCCGGCTGGA (protein concentration 10 nM) | 98 |
| GTGAAACCAGGGCACAGGTAGAAATCCCTAGAGCAG (protein concentration 10 nM) | 138 |
| GAACTAACGAGGTCACTGAGAAATTACAAAGTGTGA (protein concentration 10 nM) | 107 |
| TTCAAAGCACATTCACCCACATGATCCTATTGATCT (protein concentration 1 nM) | 468 |
| TAGGGAATGGTGAGCTGTGGTTTGTGGCTTCATGGA (protein concentration 1 nM) | 443 |
| GAAATATGACAAAAAACCCCTATCCTATGATAAGTC (protein concentration 10 nM) | 146 |
| GGCTGAGGTGTCTGTGTTGGCAGCAGGAGCCTCTCT (protein concentration 10 nM) | 128 |
| TCTTGTATTTTCCTAAAGATTTGTGTGCTGTTTCTC (protein concentration 10 nM) | 100 |
| AAAGGCAGATCTCCAAATCTCCAGGCCTGCTCGTTG (protein concentration 10 nM) | 96.1 |
| CACCTCCTAAACAAAGCCGCATAGGTGATGGTGATG (protein concentration 1 nM) | 463 |
| GTATTTTGGGCGATAACACTTTCTCTACTTCTAAAA (protein concentration 10 nM) | 116 |

| Sequence | TF binding intensity |
| --- | --- |
| AAATTCTGTAACCAGTGCTCTTGAGCTGCTTGCTGG (protein concentration 10 nM) | 102 |
| CACACCCGCCTGTTACCCACATGCACAAGCAGTCTG (protein concentration 1 nM) | 449 |
| TTTAAAAAATCTACTCTGTCCCTTAAAAGGCCGTTT (protein concentration 10 nM) | 107 |
| ACCCTGAGCCCTCTCCCGCTCCCTGGGTCTCAGCCT (protein concentration 10 nM) | 98.1 |
| TCGAGTGGTGAGAAGGAGAAGGAGCGGCTGGGAGGC (protein concentration 10 nM) | 137 |
| CTCCACGACCCTGAAACTAGAACAAGACCTCTCCTC (protein concentration 10 nM) | 165 |
| ATTCTTCTAATAATCCAGTTTGAGTGGATCCTCTGT (protein concentration 10 nM) | 112 |
| CAGGCTGTGGTTTCCATCATGAACACGTGATCCAGC (protein concentration 10 nM) | 127 |
| GGCATCTACCTCCCAGGAGCAAGCGGGAGACAGCCC (protein concentration 10 nM) | 134 |
| TGCTCTAGAGATGTGATCGTCCTCATTTCATGAAGG (protein concentration 10 nM) | 121 |
| CATTAGTAAACCCTTACCACACCCAAACAACAAAAG (protein concentration 1 nM) | 541 |
| CCGGCTGTCTCCTGCACCCAGGTAAGCAGCGGCGCT (protein concentration 10 nM) | 108 |
| TCCTCAGGGACGTGTGAGAACCTGGCTAGGCAAGAG (protein concentration 10 nM) | 135 |
| GGGGCCTCGAAGGTCCTCCTGGACTGCAAGAGAGGA (protein concentration 10 nM) | 131 |
| ATATTCTCTTACATAACCACAGTACATTTATCAGCC (protein concentration 1 nM) | 573 |
| GTTGGGCCCCCTGGGCCTTGTTCTCGGGATCCAGGG (protein concentration 10 nM) | 111 |
